Screening data deposited in PubChem by NMMLSC.
GSH bead fluor = GSH bead compound fluorescence profile; GSH beads flow cytometry, compound fluorescence 488/530 nm; active compounds read high; fluorescence (KMESF) at 10 µM; 0.25% of 190,000 active; AID 1776; in the data active = fluorescence above about 89;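 note: glutathione beads carrying GST-tagged Bcl family fusion proteins plus one bare bead set; values are compound well signal with DMSO vehicle wells as background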
RGS16-Gao = modulates binding between human RGS16 and Galphao. O15492+P09471. bead-based flow cytometry RGS16-Galphao binding, fluorescence; actives lie on both sides. binding response (% of control), % at 10 µM. 0.38% of 220,000 active;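 note: Galphao activated by GDP with aluminum fluoride before binding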
RGS8-Gao = modulates binding of RGS8 to human Galphao; multiplexed bead flow cytometry; actives lie on both sides; response (percent of control binding), % at 10 µM; 0.34% of 220,000 active; AID 1423; in the data active = response below about 60% or above about 140%; inactive = in between;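 note: Galphao activated as the GDP aluminium fluoride complex binding bead-coupled RGS8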
Target sequence (P09471 whole entry, looked up): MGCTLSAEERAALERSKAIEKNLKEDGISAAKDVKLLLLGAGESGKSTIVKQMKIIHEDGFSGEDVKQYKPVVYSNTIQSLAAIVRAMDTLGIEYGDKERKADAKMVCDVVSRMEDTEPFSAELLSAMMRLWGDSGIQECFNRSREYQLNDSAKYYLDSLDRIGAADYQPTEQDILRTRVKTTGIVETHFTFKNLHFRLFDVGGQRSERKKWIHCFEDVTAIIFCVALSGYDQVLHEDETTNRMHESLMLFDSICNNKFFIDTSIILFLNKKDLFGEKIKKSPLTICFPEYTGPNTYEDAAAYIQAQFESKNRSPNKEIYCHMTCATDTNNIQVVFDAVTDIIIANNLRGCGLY
RGS7-Gao reg = regulators of human RGS7-Galphao interaction; P09471; Multiplexed bead flow cytometry, RGS7-Galphao binding; actives lie on both sides; binding response (% of control), % at 10 µM; 0.35% of 220,000 active; AID 1439; in the data active = binding response below about 49% or above about 150%; inconclusive = no clear call, values can overlap the other calls; inactive = in between;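 note: fluorescent Galphao held in activated GDP-AlF4 state binding bead-coupled RGS7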
RGS4-Gao reg = human RGS4-Galphao interaction regulation; P09471; Multiplexed bead flow cytometry, RGS4-Galphao binding; actives lie on both sides; binding response (% of control), % at 10 µM; 0.33% of 220,000 active; AID 1415; in the data active = binding response below about 49% or above about 150%; inactive = in between;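 note: fluorescent Galphao activated with aluminum fluoride binding bead-coupled RGS4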
Avidin bead fluor = avidin bead compound fluorescence profile; fluorescence (KMESF) at 10 µM; Avidin beads, compound fluorescence 488/530 nm, flow cytometry; active compounds read high; 0.38% of 220,000 active; AID 1775; in the data active = fluorescence above about 47
RGS4-Gao HTS = regulators of human RGS4-Galphao interaction. multiplexed bead flow cytometry, RGS–Galpha-o binding. 99% of 1,600 active. RGS4–Galpha-o binding response, % at 10 µM. shares compounds with RGS16-Gao. AID 1504;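 note: fluorescently labeled Galpha-o bound to GDP with aluminium fluoride binding biotinylated RGS beads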
Avidin counter = interferes with biotinylated probe binding to avidin beads; shares compounds with RGS16-Gao; streptavidin beads, fluorescein-biotin binding, flow cytometry; inhibition, % at 10 µM; 1,700 tested, under 10 active;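 active = inhibition above 50%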;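 note: median green fluorescence of gated singlet beads compared with DMSO control wells; 0% = DMSO wells and 100% = complete loss of bead fluorescence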
RGS8-Gao confirm = RGS8-Galphao interaction regulation, single point confirmation; binding response (% of control), % at 10 µM; shares compounds with RGS16-Gao; bead-based flow cytometry RGS8-Galphao binding, fluorescence; actives lie on both sides; 3% of 1,700 active; in the data active = binding response below about 72% or above about 130%; inactive = in between;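 note: Galphao activated as GDP AlF4 complex before binding bead RGS8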
RGS7-Gao confirm = RGS7-Galphao interaction regulation, single point confirmation | shares compounds with RGS16-Gao | bead-based flow cytometry RGS7-Galphao binding; actives lie on both sides | response (percent of control binding), % at 10 µM | 7.8% of 1,700 active; in the data active = response below about 75% or above about 130%; inactive = in between;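 note: fluorescent Galphao activated with GDP and aluminum fluoride binding bead-coupled RGS7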
RGS16-Gao single = confirmation of regulators of human RGS16-Galphao interaction. bead-based flow cytometry, RGS16-Galphao binding; actives lie on both sides. response (% of control binding), % at 10 µM. 4% of 1,700 active. shares compounds with RGS16-Gao; in the data active = response below about 74% or above about 130%; inactive = in between;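 note: Galphao activated as the GDP aluminium fluoride complex binding bead-coupled RGS16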
RGS4-Gao single = RGS4-Galphao interaction regulation, single point confirmation; shares compounds with RGS16-Gao; RGS4-Galphao binding, multiplexed bead flow cytometry; actives lie on both sides; binding response (% of control), % at 10 µM; 4% of 1,700 active; AID 1840; in the data active = binding response below about 74% or above about 130%; inactive = in between
RGS19-Gao single = RGS19-Galphao interaction regulation, single point confirmation; response (percent of control binding), % at 10 µM; bead-based flow cytometry RGS19-Galphao binding; actives lie on both sides; 5% of 1,700 active; shares compounds with RGS16-Gao; in the data active = response below about 50% or above about 160%; inactive = in between;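 note: 100% = no compound control and 0% = blank background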
Target sequence (P09471 whole entry, looked up): as above
Target sequence (P49795 whole entry, looked up): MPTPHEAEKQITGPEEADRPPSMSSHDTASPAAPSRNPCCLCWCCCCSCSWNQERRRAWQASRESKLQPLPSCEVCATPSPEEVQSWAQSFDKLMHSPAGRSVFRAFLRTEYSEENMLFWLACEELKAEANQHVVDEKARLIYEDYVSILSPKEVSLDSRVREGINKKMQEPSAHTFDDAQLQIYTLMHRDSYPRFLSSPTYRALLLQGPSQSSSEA
Starred values were filed as active, the others as inactive; ? = inconclusive; . = no result given; [ ] = another dose, or the depositor's remark. Shown are actives, neighbours in structure and some others; about 1.2% of the full set was active somewhere. Unless noted, the rule behind the calls is not given here.

SMILES	GSH bead fluor	RGS16-Gao	RGS8-Gao	RGS7-Gao reg	RGS4-Gao reg	Avidin bead fluor	Avidin counter	RGS8-Gao confirm	RGS7-Gao confirm	RGS16-Gao single	RGS4-Gao single	RGS19-Gao single	others
COc1ccc(S(=O)(=O)N2CCCOC2CNC(=O)C(=O)NCCCn2ccnc2)cc1 (stereo unspecified)	22	104.8	102.6	110.2	105.6	5	.	.	.	.	.	.
C=CC[n+]1c(-c2ccc(OCC)cc2)csc1NNC(=O)Nc1ccccc1	15	96.2	96.3	95.1	95.5	6	.	.	.	.	.	.
Cc1[nH]c2ccccc2c1C(c1ccncc1)N1CCN(c2ccccc2F)CC1 (stereo unspecified)	10	101.3	92.9	159.6*[activator]	119.3	92*	1.0	100.6	101.3	101.0	100.9	100.1	RGS4-Gao HTS=119.3*
CN(C)c1oc(-c2ccccc2Cl)nc1P(=O)(c1ccccc1)c1ccccc1	43	112.7	104.7	105.0	108.9	11	.	.	.	.	.	.
CCc1cccc(C)c1NC(=S)N(Cc1cccnc1)Cc1ccco1	13	107.2	103.2	98.4	99.2	5	.	.	.	.	.	.
COc1ccc(S(=O)(=O)N(C)c2c(C)n(C)n(-c3ccccc3)c2=O)cc1OC	25	104.7	100.3	203.1*[activator]	119.2	107*	2.6	92.0	66.8*	74.1*	71.3*	49.6*	RGS4-Gao HTS=119.2*
O=c1cc(-c2ccccc2F)oc2ccccc12	18	94.3	98.5	94.4	96.9	6	.	.	.	.	.	.
O=C1CSC(=Nc2ccc(Cl)cc2)N1Cc1cccnc1	.	18.6*	55.3*	?	5.3*	-1	0.3	93.0	90.4	92.8	93.9	109.0
COC(=O)c1sc(NC(=O)C2CCCO2)c(C(=O)OC)c1C (stereo unspecified)	32	82.9	96.7	99.1	99.4	7	.	.	.	.	.	.
OC(CNCc1ccco1)COc1ccccc1 (stereo unspecified)	45	95.0	98.9	99.2	96.6	6	.	.	.	.	.	.
Cc1ccccc1C(=O)Nn1c(C)ccc1C	26	93.7	94.7	102.8	94.1	21	.	.	.	.	.	.
COc1ccc(OC)c(CCNC(=O)Cn2sc3nc(C)cc(C)c3c2=O)c1	15	17.1*	74.2	92.2	91.7	3	3.3	51.8*	70.9*	6.5*	69.3*	8.8*	RGS4-Gao HTS=91.7*
O=C(C1Cc2ccccc2CN1C(=O)c1ccccc1)N1CCN(c2ccccc2)CC1 (stereo unspecified)	.	98.3	100.1	?	98.9	10	.	.	.	.	.	.
CN(C)S(=O)(=O)c1cc(NC(=O)COC(=O)c2ccc3c(c2)OCO3)ccc1Cl	11	99.8	100.8	99.1	103.4	13	.	.	.	.	.	.
S=C(NCCc1ccccc1)Nc1c(Cl)cccc1Cl	.	99.7	100.0	?	102.0	7	.	.	.	.	.	.
Cc1nc(N2CCCCC2)c(C#N)c(C)c1[N+](=O)[O-]	25	133.4	104.8	147.7	156.2*[activator]	16	-0.1	101.8	97.2	101.5	95.8	103.3
O=C(O)CSCC(=O)Nc1ccc(Br)c(C(F)(F)F)c1	.	-11.8*	32.2*	?	-38.3*	-2	-0.6	92.9	90.2	88.3	88.0	92.7
NC(=O)[C@@H]1CCNc2c(I)cc([N+](=O)[O-])cc2C(=O)N[C@@H](CCC(=O)O)C(=O)N[C@@H](CO)C(=O)N1	25	403.8*[activator]	133.8	98.7	108.4	10	.	.	.	.	.	.	RGS4-Gao HTS=108.4*
CCCCNC(=O)c1ccccc1NC(=O)CCC	11	95.7	97.2	93.2	96.4	20	.	.	.	.	.	.
C/C(=C\C(=O)C(F)(F)F)Nc1ccc(C)cc1	12	597.8	166.3*[activator]	116.8	120.2	5	-0.3	98.6	100.7	97.4	98.7	103.7	RGS4-Gao HTS=120.2*
Cc1cc(C)c(NC(=O)COC(=O)Cc2ccsc2)c(C)c1	23	102.7	101.2	99.7	101.0	27	.	.	.	.	.	.
Cc1cc(C(=O)NNC(=O)NC(C)C)no1	.	101.2	98.8	?	108.1	11	.	.	.	.	.	.
COc1ccc(OC)c(NC(=O)Nc2nnc(N3CCC(C)CC3)s2)c1	13	40.2	58.4*	42.7*	40.1*	3	-0.1	109.4	108.2	117.6	105.7	107.9
CCC1CCC2(CC1)NC(CO)(CO)CO2 (stereo unspecified)	23	318.1	144.6*[activator]	119.1	115.2	26	-0.4	106.8	105.5	109.2	105.6	100.0	RGS4-Gao HTS=115.2*
Cc1cc(C)cc(C(=O)NCC(=O)OCc2c(C)noc2C)c1	10	1.9*	15.3*	-0.1*	15.7*	-5	1.0	100.8	101.8	100.2	97.9	102.2
SMILES	GSH bead fluor	RGS16-Gao	RGS8-Gao	RGS7-Gao reg	RGS4-Gao reg	Avidin bead fluor	Avidin counter	RGS8-Gao confirm	RGS7-Gao confirm	RGS16-Gao single	RGS4-Gao single	RGS19-Gao single	others
CC(/C=C1\SC(=O)N(CCCC(=O)O)C1=O)=C\c1ccccc1	13	82.8	131.8	160.2*[activator]	165.1*[activator]	2	-1.1	100.7	97.9	97.0	98.4	104.1
CSCCC(NS(=O)(=O)c1ccc(F)cc1)C(=O)NCc1ccc(S(N)(=O)=O)cc1 (stereo unspecified)	.	104.4	100.1	?	99.6	.	.	.	.	.	.	.
CCN(CC)c1ccc(NC(=O)Nc2cccc(C(C)=O)c2)cc1	36	-17.1*	5.3*	-3.4*	-7.5*	-5	1.1	96.9	93.8	97.2	91.6	95.6
CO/N=C/C1CCN(c2ncc(C(F)(F)F)cc2Cl)C1=O (stereo unspecified)	19	103.2	98.6	106.3	105.3	11	.	.	.	.	.	.
CC(=O)NC(=S)Nc1ccc(NC(=O)COc2ccc(Cl)cc2Cl)cc1	3	100.0	98.1	184.4*[activator]	150.3*[activator]	78*	1.8	99.9	97.1	95.3	98.8	92.9
C=CCn1c(C(CCC(C)C)CC(C)(C)O)n[nH]c1=S (stereo unspecified)	28	93.7	102.7	111.0	102.5	6	.	.	.	.	.	.
